Records with an inconclusive call do not appear. Activity calls are given as the source filed them. The call rests on the fitted dose curve; in most records, active means well fitted curve in the direction sought with a large enough effect; inconclusive means small, poorly fitted or top-dose-only effect, or another doubt; inactive means no such curve, though single readings can be large or run the other way.
What follows are compounds tested against Protein phosphatase EYA2 (Homo sapiens) (UniProt O00167) (assay: Inhibitors of Eya2ED: Hit Confirmation in Primary Screen). Conditions: Recombinant Eya2ED, OMFP fluorescence phosphatase assay; series mostly up to 76.9 µM; activity change, negative = inhibition: at the top concentration.
Chain of Protein phosphatase EYA2 (Homo sapiens) (O00167 whole entry, looked up): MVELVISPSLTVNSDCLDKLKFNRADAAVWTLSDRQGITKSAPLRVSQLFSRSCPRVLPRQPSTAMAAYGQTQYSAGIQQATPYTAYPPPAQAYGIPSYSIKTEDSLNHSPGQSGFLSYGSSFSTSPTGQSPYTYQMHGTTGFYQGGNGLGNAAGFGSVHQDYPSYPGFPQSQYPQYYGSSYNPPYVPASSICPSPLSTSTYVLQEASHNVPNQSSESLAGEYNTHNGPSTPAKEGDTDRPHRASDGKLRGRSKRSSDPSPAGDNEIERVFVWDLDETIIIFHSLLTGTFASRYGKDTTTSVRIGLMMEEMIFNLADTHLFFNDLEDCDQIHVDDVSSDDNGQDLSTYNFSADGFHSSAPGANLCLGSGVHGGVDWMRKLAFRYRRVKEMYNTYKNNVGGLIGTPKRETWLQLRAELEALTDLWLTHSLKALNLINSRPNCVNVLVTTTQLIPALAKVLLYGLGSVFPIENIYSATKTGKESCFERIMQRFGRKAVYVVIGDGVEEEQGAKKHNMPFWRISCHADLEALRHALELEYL
Text: The Eya proteins (Eya1-4) were originally identified as essential co-activators of the Six1 transcription factor. […] Knockdown of Six1 decreases cancer cell proliferation and metastases in several different cancer models. […] A fluorescence-based HTS assay has been perfomed against the Molecular Libraries Small Molecule Repository (MLSMR) and has the AID 488837 in this database. After completion of the primary screen, hits were re-ordered and tested again in the primary screen in a 12 point titration. NIH Chemical Genomics Center [NCGC] NIH Molecular Libraries Probe Centers Network [MLPCN] MLPCN Grant: DA030559-01 Assay Submitter (PI): Rui Zhao, University of Colorado, Denver
The Eya2 enzyme was kindly provided by the laboratory of Dr. Rui Zhao. The 3-O-methyl-fluorescein phosphate (OMFP) substrate and all buffer reagents were purchased from Sigma Aldrich. qHTS Assay Setup: 1. Buffer- 50 mM HEPES pH 7.5, 50 mM NaCl, 5 uM MgCl2, 0.05% BSA, 1 mM DTT. 2. OMFP Stock- 10 mM solution prepared in 100% DMSO and stored in single use aliquots at -20C. Assay Procedure- 1. Dispense 1.5 ul per well of Eya2 at 0.2 uM in black medium binding 1536 well Greiner plate 2. Transfer 23 nl of compound and control compound (EGTA) to plate 3. Incubate at ambient for 10 minutes 4. Dispense 1.5 ul per well of OMFP at 50 uM 5. Incubate at ambient for 10 minutes 6. Read on ViewLux using Excitation = 485 nm, Emission = 525 nm

| Structure (SMILES) | activity change, negative = inhibition |
| --- | --- |
| Cn1c(O)c(/C=N/NC(=O)c2ccncc2)c(=O)n(C)c1=S | -13.9% (inactive) |
| CCOC(=O)c1ccc(N=C(CC)c2c(O)n(C)c(=O)n(C)c2=O)cc1 | -16% (inactive) |
| O=c1[nH]c(=O)n(C2CCCCC2)c(O)c1C1NCCc2ccccc21 (stereo not given) | -5.77% (inactive) |
| O=[N+]([O-])c1ccc(N2CCCC2)c2ccncc12 | -9.57% (inactive) |
| O=C(O)C1C2CCC(O2)C1C(=O)Nc1cccc(Br)c1 (stereo not given) | 8.6% (inactive) |

Reference: PubChem BioAssay AID504895 (National Center for Advancing Translational Sciences (NCATS), 2011)
